# From PubChem
# Compounds with a hit are over-represented: about 14% of the library has one in this group of screens.
# HADH2 inhib: qHTS Assay for Inhibitors of HADH2 (Hydroxyacyl-Coenzyme A Dehydrogenase, Type II); 3-hydroxyacyl-CoA dehydrogenase type-2 (Homo sapiens), Q99714; recombinant HADH2, NADH fluorescence, beta-hydroxybutyryl-CoA; Potency, µM (highest dose often 57.1 µM), actives largely listed as inhibitors; 3.4% of 73,000 active; note: nearly all actives have a fitted effect of over 60% in size
# Target sequence (Q99714 whole entry, looked up, one chain of several): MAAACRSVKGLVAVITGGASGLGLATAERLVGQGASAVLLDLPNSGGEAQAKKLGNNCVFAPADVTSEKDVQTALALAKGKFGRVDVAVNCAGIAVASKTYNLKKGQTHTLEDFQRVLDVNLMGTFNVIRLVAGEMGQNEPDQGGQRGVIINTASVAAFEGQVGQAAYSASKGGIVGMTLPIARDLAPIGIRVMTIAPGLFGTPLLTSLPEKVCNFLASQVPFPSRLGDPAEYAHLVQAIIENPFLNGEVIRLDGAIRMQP
#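 E. coli-expressed His-tagged HADH2 tested at 20 nM in alkaline Tris buffer (pH 9.0); oxidation of 90 uM beta-hydroxybutyryl-CoA with 1 mM NAD+ tracked fluorimetrically for 4 min.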
# A350 autofl: qHTS Assay for Spectroscopic Profiling in A350 Spectral Region. Compound autofluorescence, 340/450 nm, Alexa 350 dye-equivalents; hits give high values. max dye-equivalent concentration, M. 11% of 59,000 active; in the data active = max dye-equivalent concentration above about 10 nM; inconclusive = mostly about 1.1 nM to 9.6 nM
# CRE Fsk mod: Cell signaling CRE-BLA (Fsk stim). 2.5% of 71,000 active. Potency, µM (doses to about 38.2 µM), actives largely listed as activators. CHO CRE-bla reporter (cAMP response element driving beta-lactamase), forskolin EC10, beta-lactamase ratio. AID 662, 2007; active = well fitted activation curve with a large enough effect in the signal ratio, with a control signal flat, not every such curve was filed as active; inconclusive = small, poorly fitted or top-dose-only effect, or effect the other way, or a change in a side signal; the % refers to the signal ratio
#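 Reporter-gene assay: CHO cells with beta-lactamase behind cAMP responsive elements, co-treated with compound and EC10 NKH 477 for 3 hours at 37 degrees Celsius. Activity came from the 460/530 nm CCF4 emission ratio.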
# AID923: qHTS Assay for Allosteric/Competitive Inhibitors of Caspase-1: Spectroscopic Profiling in AFC Spectral Region; compound fluorescence, AFC spectral region (405/520 nm); 1.1% of 75,000 active; Potency, µM (doses to about 57.5 µM), actives largely listed as activators; AID 923, 2007
#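 Compound autofluorescence profiled at 405 nm ex/520 nm em during kinetic caspase 1 run (50 nM enzyme, 5 uM Ac-WEHD-AFC, HEPES pH 7.5, 10 mM DTT). Titration up to 57 uM; baseline from regression intercept, normalized to AFC standard curve.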
# HSD17B inhib: qHTS Assay for Inhibitors of HSD17B4, hydroxysteroid (17-beta) dehydrogenase 4 | Potency, µM (doses to about 57.1 µM), actives largely listed as inhibitors | recombinant HSD17B10, NADH fluorescence kinetic | 3-hydroxyacyl-CoA dehydrogenase type-2 (Homo sapiens), Q99714 | AID 893, 2007 | 7.6% of 75,000 active;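 note: the protocol describes HADH2 (HSD17B10) and not the HSD17B4 of the title; nearly all actives have a fitted effect of over 70% in size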
#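 Activity followed as NADH fluorescence increase (ex 360, em 450 nm) every 30 seconds for 4 min, using final 90 uM beta-hydroxybutyryl CoA and 1 mM NAD+. Recombinant His-tagged enzyme, 20 nM, pH 9.0 Tris buffer, 15 min compound preincubation.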
# 4MU fluor: qHTS Assay for Spectroscopic Profiling in 4-MU Spectral Region | compound autofluorescence, 340/450 nm, 4-MU equivalents; hits give high values | max dye-equivalent concentration, M | 11% of 59,000 active; in the data active = max dye-equivalent concentration above about 10 nM; inconclusive = mostly about 1.1 nM to 9.6 nM
#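 Compounds in 100 mM Tris, pH 8.0, incubated 15 min at room temperature, then fluorescence read at 340 nm excitation/450 nm emission. Signal converted to 4-MU dye-equivalent concentration using an on-plate six-point 4-MU standard curve.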
# Hits are given with their value; n = inactive; u = inconclusive; x = no result shown; [ ] = remark or other dose. Unless noted, calls come from the whole dose curve; as a rule, active = well fitted curve in the direction sought with a large enough effect; inconclusive = small, poorly fitted or top-dose-only effect, or another doubt; inactive = no such curve, though single readings can be large; an effect the other way counts as inactive or inconclusive.
SMILES,HADH2 inhib,A350 autofl,CRE Fsk mod,AID923,HSD17B inhib,4MU fluor
CCN(Cc1cc2cc(OC)ccc2[nH]c1=O)C(=O)Cc1ccc(OC)cc1,n,1.7e-07M,u,n,u,1.4e-07M
CCC(=O)N(Cc1cc2cc(OC)ccc2[nH]c1=O)c1cc(C)ccc1C,n,1.5e-07M,u,n,16µM,1.7e-07M
CCC(SC1=Nc2ccccc2C2=NC(CC(C)C)C(=O)N12)C(=O)Nc1ccc2c(c1)OCO2 (stereo not given),u,n,u,n,n,n
CCc1ccc2[nH]c(=O)c(CN(CCN(C)C)C(=O)Nc3ccccc3OC)cc2c1,n,n,n,n,n,n
O=C(c1ccncc1)N1CCC[C@@]2(CCN(c3cccc(-c4ccccc4)c3)C2)C1,n,n,n,n,n,n
O=S(O)O.O=S(O)O.[Co].[NH2-].[NH2-].[NH2-].[NH2-],n[11.4 µM],n,n[7.6 µM],n[11.5 µM],n[11.4 µM],n
Cc1cc(C(=O)O)ccc1[C@H](N)C(=O)O,n,x,u,n,n,x
CC(NC(=O)Nc1ccc(F)cc1F)c1ccncc1 (stereo not given),u,1.6e-08M,n,n,n,1.5e-08M
CCc1ccc2[nH]c(=O)c(CN(Cc3ccco3)S(=O)(=O)c3ccc4c(c3)OCCO4)cc2c1,n,u,n,n,n,u
c1ccc(C(c2ccccc2)N2CC[C@@]3(CCCNC3)C2)cc1,n,n,n,n,n,n
COc1ccc(C(=O)N2CCC[C@@]3(CCN(Cc4cc(C(F)(F)F)cc(C(F)(F)F)c4)C3)C2)cc1,n,n,n,n,n,n
O=C(CSc1ncccn1)NCc1ccccc1,n[11.4 µM],x,u,n,n,x
Cc1cc(C)c2cc(CN(CCO)C(c3nnnn3Cc3ccc(F)cc3)C(C)C)c(=O)[nH]c2c1 (stereo not given),n,1.1e-08M,n,n,u,1.2e-08M
CCOC(=O)CSC1=Nc2ccccc2C2=NC(CC(=O)NCc3cccs3)C(=O)N12 (stereo not given),n,2.8e-08M,u,n,u,3.1e-08M
N#Cc1ccc2ccn(CC(=O)NC3CCCCC3)c2c1,n,u,n,n,32µM,u
CCCCSc1nc2c(cnn2-c2ccc(Cl)cc2)c(=O)[nH]1,n,n,u,n,n,n
N#Cc1ccc(CN2CCCC3(CCN(C(=O)c4ccncc4)CC3)C2)cc1,n,n,n,n,n,n
COc1cccc(OCCn2cc(C(=O)c3ccco3)c3ccccc32)c1,n,1.3e-08M,n,n,u,1.6e-08M
Cc1c(C(=O)Nc2ccc(F)cc2)oc2ccc(S(=O)(=O)N3CCCC3)cc12,n,x,u,n,n,x
NC(Cc1cc(I)c(Oc2cc(I)c(O)c(I)c2)c(I)c1)C(=O)O (stereo not given),x,x,x,n,10µM,x
N#C[C@@H](Cc1ccc(O)c(O)c1)C(=O)N1CCc2ccccc21,u,u,u,n,20µM,u
COc1cc(-c2nc(-c3ccc(Br)o3)no2)cc(OC)c1OC,u,x,2.5µM,n,u,x
CC1(C)CCC(NC(=O)[C@H](N)CCC(=O)O)CC1,n,n,n,n,n,n
CCC(C)NC(=O)CSC1=Nc2ccccc2C2=NC(CC(=O)NCc3ccc(F)cc3)C(=O)N12 (stereo not given),20µM,2.6e-07M,n,n,32µM,3.2e-07M
COc1cccc2c(=O)n(CC(=O)NC3CCCCC3)ccc12,u,x,u,n,32µM,x
CCOC(=O)C1=C(C)NC(C)=C(C(=O)OCC)C1c1nc2ccccc2[nH]1,n[11.4 µM],x,u,n,n,x
